Over roughly 68,000 sequences, “fluorescence intensity (a.u.)” has its median near 9,100; the highest 2% begin near 16,000. The list comes from a sample in which the highest values are over-represented; it also holds similar and randomly drawn sequences.
Target: OsWRKY34 (Oryza sativa, UniProt Q0JBA9 1-250)
Experiment: protein-binding microarray (RPBM); PBS, 2% BSA, 51.3 ng/ul salmon testes DNA, 50 uM zinc acetate, 200 nM TF, 25 C, 1 h; high values mean tight binding
Settings: protein: recombinant; tags: N-terminal polyhistidine and DsRed monomer fusion (pET32a); label: CyDye5-dUTP incorporated in the synthesized complementary strand; 3' TTTTT single-stranded linker to array surface; dsDNA, one strand shown
In short: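 Transcription factors were made in E. coli BL21-CodonPlus as N-terminal fusions to a polyhistidine tag and DsRed, then purified on Ni–NTA. After primer extension with Cy5-dUTP and blocking with 2% BSA, a custom Agilent array was exposed for 1 h at 25 °C to 200 nM protein in PBS, 2% BSA, salmon testes DNA and 50 µM zinc acetate. Washed arrays were scanned on an Axon 4000B, and the binding signal is per-feature fluorescence intensity in arbitrary units.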

OsWRKY34, sequence (Q0JBA9 entry or part of it): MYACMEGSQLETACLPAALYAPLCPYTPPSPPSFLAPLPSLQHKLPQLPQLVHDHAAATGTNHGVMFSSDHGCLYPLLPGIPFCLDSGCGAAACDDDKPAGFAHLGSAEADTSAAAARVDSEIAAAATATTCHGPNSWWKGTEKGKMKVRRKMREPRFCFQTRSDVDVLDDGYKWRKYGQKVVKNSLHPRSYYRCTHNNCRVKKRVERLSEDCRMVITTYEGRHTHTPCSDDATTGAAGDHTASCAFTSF

Sequence	binding signal
TTGGTGGGCCGTTATTTTGTTTGGGCTGGATTTGCACGTTCGGAGTCACCTAGTGCAG	11700 fluorescence intensity (a.u.)
CCCCATCCATTGCAACGGCAACATACACACACCACCACCACGGAGTCACCTAGTGCAG	8350 fluorescence intensity (a.u.)
CGCGCTCTGCATGTCGGTCCGTCAACTTGATCGCGATTCTCGGAGTCACCTAGTGCAG	8590 fluorescence intensity (a.u.)
GGGGATCGGAGGGTGGGGATACGCATGGTGGATGGTAGTGCGGAGTCACCTAGTGCAG	12600 fluorescence intensity (a.u.)
ACGCGCCGCAACGCAACTTCCATGGACGCATCTGGACCACCGGAGTCACCTAGTGCAG	8130 fluorescence intensity (a.u.)
TAGCTCCATTGTTCGATCTCATCTCCCTTAGCTAGCTACTCGGAGTCACCTAGTGCAG	8130 fluorescence intensity (a.u.)
TCATCCGGTGCCTGTTGTCTCTTTCTTCTCTCTCACATACCGGAGTCACCTAGTGCAG	16600 fluorescence intensity (a.u.)
AATGTATAGGTGGTCCCGTGCTTTTGTATTGTGTTTGCGTCGGAGTCACCTAGTGCAG	10400 fluorescence intensity (a.u.)
ATTTATTTTGGGATGGGGAGGGAGACAACTACAGTGTTTCCGGAGTCACCTAGTGCAG	18200 fluorescence intensity (a.u.)
AAAATAACTTACGGGGTGGAATGTCAAACTTCAAGTGACTCGGAGTCACCTAGTGCAG	8470 fluorescence intensity (a.u.)
ATCGAATGGTTGGTTCGGTTTGGTTTTGATTGATCGATATCGGAGTCACCTAGTGCAG	22300 fluorescence intensity (a.u.)
GAGGAGGGGAGAAACGGGAGGTTGGTGGTGGTGGTGGAGGCGGAGTCACCTAGTGCAG	15200 fluorescence intensity (a.u.)
TTGGTTGATTTTGATTGCTTTGCTCCTTTTCTGACTTGCTCGGAGTCACCTAGTGCAG	9410 fluorescence intensity (a.u.)
CTCGTATAGTTAGCTTGGAGGACTGAGCTTTGTGGGTGGGCGGAGTCACCTAGTGCAG	8880 fluorescence intensity (a.u.)
TTCTTTTCGGTTGATTGTTTTTCTTTGTATTTCAGTGTTGCGGAGTCACCTAGTGCAG	9180 fluorescence intensity (a.u.)
ACTGCCCTTATCATTTCCGATTCCGTTTCCGAGAAAATATCGGAGTCACCTAGTGCAG	9240 fluorescence intensity (a.u.)
AAGAAATCTCTTTGAAAAACTTGCATGCTAACTTGAGACGCGGAGTCACCTAGTGCAG	44900 fluorescence intensity (a.u.)
ACCGTTGATTTTTTTAAACATGTTTGACCGTTCGTCTTATCGGAGTCACCTAGTGCAG	17100 fluorescence intensity (a.u.)
GGGTGTGTGCGCATGTGTGTTTGTCGTGTATTAAAAAAAACGGAGTCACCTAGTGCAG	9130 fluorescence intensity (a.u.)
AGCCTACCAGCTGCACCGCAAATGCCGTGTACTGCTTTCTCGGAGTCACCTAGTGCAG	8340 fluorescence intensity (a.u.)
TTAATTTTTTTCTCATTTGTGCGTCCTATGGTCAAGCGTCCGGAGTCACCTAGTGCAG	8490 fluorescence intensity (a.u.)
CGGGGCCCAACGAGGTGGCGCCGTGGCTGGTGGGGCGGGTCGGAGTCACCTAGTGCAG	9270 fluorescence intensity (a.u.)
GATTCTAAACATCCACTCACACCTCATTTTTTTCATTAGCCGGAGTCACCTAGTGCAG	9350 fluorescence intensity (a.u.)
GCCGAGCCGCGTCCCTTTTTCCCATCGCCCACGCAGCGAGCGGAGTCACCTAGTGCAG	8920 fluorescence intensity (a.u.)

Sequence	binding signal
GCCTCCGCCGCCGCCGCCGCCCGCCGGCCATCTCCGTCGACGGAGTCACCTAGTGCAG	13900 fluorescence intensity (a.u.)
AAATCTGTAGCCCGCTGCTTTTCTCTCTCCTTATTTATCTCGGAGTCACCTAGTGCAG	11200 fluorescence intensity (a.u.)
ACTCTTATTGTCTTCACGTTGTCTTATCAGCCACGATCAACGGAGTCACCTAGTGCAG	17900 fluorescence intensity (a.u.)
TGTTCTTTTTTTTTACACGCGTTTTTTTTACATTGTCGTTCGGAGTCACCTAGTGCAG	18400 fluorescence intensity (a.u.)
CCCGGCCCATCTCTCTGGCTCGCACTCCGCCTCCGCCACCCGGAGTCACCTAGTGCAG	10500 fluorescence intensity (a.u.)
ACGTGTTTGACCATTCGTTTTATTCAAATCATTTAAGTAACGGAGTCACCTAGTGCAG	9230 fluorescence intensity (a.u.)
ACAATGTGACCCTATGTACAATTTACTCATATATTTTTATCGGAGTCACCTAGTGCAG	9570 fluorescence intensity (a.u.)
GTAGGCTTTTGTTTCGGGTGGGATAATATCTTGGGGAAAGCGGAGTCACCTAGTGCAG	20700 fluorescence intensity (a.u.)
ACCCCAACGCAACCACTCTTCTCTACTACAATCGTTACTCCGGAGTCACCTAGTGCAG	9310 fluorescence intensity (a.u.)
TTAGGGGCGGTGGGTGGTTTTCGGCTGGGAAATCGCGGATCGGAGTCACCTAGTGCAG	11500 fluorescence intensity (a.u.)
GGGGTGGGGTTGGCGGCGACGCGGGCGAGGCCGAGGAGGACGGAGTCACCTAGTGCAG	13400 fluorescence intensity (a.u.)
TAATATATGATCATACTTGTTTTATATACATTGTGTCTTGCGGAGTCACCTAGTGCAG	9830 fluorescence intensity (a.u.)
TGGTTTGCGGTGGTGCGCGCGCGGCTTCTTCTCGGGGTGGCGGAGTCACCTAGTGCAG	9070 fluorescence intensity (a.u.)
AATTGGGAAAATTGGAACCGTGCCACTCCATCATGTTTTCCGGAGTCACCTAGTGCAG	8210 fluorescence intensity (a.u.)
AAAAAGAGTTCTCTTCTTCACTTCTACTCTTCACAACTTTCGGAGTCACCTAGTGCAG	9410 fluorescence intensity (a.u.)
TTTTTTCGGTGTTTTTCTTTTTGTTTCTTTTCGCTTCGCTCGGAGTCACCTAGTGCAG	12700 fluorescence intensity (a.u.)
TGCGTGGGTCCCAACTCCGGCCGTCTTCCGCCGTTGGATCCGGAGTCACCTAGTGCAG	8940 fluorescence intensity (a.u.)
GGAGGAGGAGGAGGGAGAGGGTGGTGTAGTGGGAGCGGCCCGGAGTCACCTAGTGCAG	8170 fluorescence intensity (a.u.)
CAGACCTGGAGGTTGTTGCCCTTGATGTGCGCCCAGATGACGGAGTCACCTAGTGCAG	8470 fluorescence intensity (a.u.)
TTTTTTTCTCTTTCTTTTTTCTTTTCTTCGTTTTCTTTCACGGAGTCACCTAGTGCAG	9230 fluorescence intensity (a.u.)
CTCTTAGCAATGCTGACTGGTCCGATCAAAGTCAACGGTTCGGAGTCACCTAGTGCAG	8730 fluorescence intensity (a.u.)
CTAGCTTCGCCATCCACATTCTTCTTGCTTCTTGCTCCTCCGGAGTCACCTAGTGCAG	12700 fluorescence intensity (a.u.)
TTCTATTTTACCTCTCGTCTCTCTCCTCGCGGTCGCTTCTCGGAGTCACCTAGTGCAG	12800 fluorescence intensity (a.u.)

Source: paper PMC7819943, “Rice protein-binding microarrays: a tool to detect cis-acting elements near promoter regions in rice”
